Test results from the supplement of paper PMC10849652.
About 7,900 targets were measured; listed, in parts, are those with a hit and a random draw of the rest. About 0.6% of all pairs of compound and target were hits. Values without a mark were called inactive.

What was measured:
Assay in all cases: log2 fold change, soluble protein after heating vs DMSO (PISA); higher = thermal stabilisation; K562 cells, 10 uM, 30 min; active = over 0.2 and 3.5 SD of the protein, either way, in both replicates (recomputed)
[1] = compound: C1=CC=C(C=C1)[C@H](COC2=CC3=C(C=C2)NC(=O)N3)NC(=O)C4=CC=CN(C4=O)CC5=CC(=C(C=C5)F)F
Summary of the method: (§1)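 K562 cells at 2×10^6 cells/mL were given 10 μM compound for 30 min. Aliquots then went through 3 min of heating across 48°C-58°C, were pooled, and were extracted in PBS with 0.5% NP-40 at 4°C, and the supernatant after 21,000xg for 90 min was quantified by TMTpro 16plex LC-MS/MS with channel sums equalised. Thermal stability relative to control samples, from duplicates, is given as log2 fold change.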

[2] = compound: CC1=C(SC2=C1C(=N[C@H](C3=NN=C(N32)C)CC(=O)N)C4=CC=C(C=C4)Cl)C
Summary of the method: as §1

[3] = compound: CC1=C2C(=CC=C1)N=C(N(C2=O)C3=CC=CC=C3C)CN4C=NC5=C(N=CN=C54)N
Summary of the method: as §1

[4] = compound: Cc1sc2c(c1C)C(c1ccc(Cl)cc1)=N[C@@H](CC(=O)OC(C)(C)C)c1nnc(C)n1-2
Summary of the method: as §1

[5] = compound: c1ccc([C@@H]2C[C@H]2NC2CCNCC2)cc1
Summary of the method: as §1

Chain of UniProt A8MTT3 (A8MTT3 whole entry, looked up): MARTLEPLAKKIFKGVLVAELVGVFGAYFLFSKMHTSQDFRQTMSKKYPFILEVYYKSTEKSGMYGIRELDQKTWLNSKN
Chain of UniProt Q69YH5 (Q69YH5 whole entry, looked up): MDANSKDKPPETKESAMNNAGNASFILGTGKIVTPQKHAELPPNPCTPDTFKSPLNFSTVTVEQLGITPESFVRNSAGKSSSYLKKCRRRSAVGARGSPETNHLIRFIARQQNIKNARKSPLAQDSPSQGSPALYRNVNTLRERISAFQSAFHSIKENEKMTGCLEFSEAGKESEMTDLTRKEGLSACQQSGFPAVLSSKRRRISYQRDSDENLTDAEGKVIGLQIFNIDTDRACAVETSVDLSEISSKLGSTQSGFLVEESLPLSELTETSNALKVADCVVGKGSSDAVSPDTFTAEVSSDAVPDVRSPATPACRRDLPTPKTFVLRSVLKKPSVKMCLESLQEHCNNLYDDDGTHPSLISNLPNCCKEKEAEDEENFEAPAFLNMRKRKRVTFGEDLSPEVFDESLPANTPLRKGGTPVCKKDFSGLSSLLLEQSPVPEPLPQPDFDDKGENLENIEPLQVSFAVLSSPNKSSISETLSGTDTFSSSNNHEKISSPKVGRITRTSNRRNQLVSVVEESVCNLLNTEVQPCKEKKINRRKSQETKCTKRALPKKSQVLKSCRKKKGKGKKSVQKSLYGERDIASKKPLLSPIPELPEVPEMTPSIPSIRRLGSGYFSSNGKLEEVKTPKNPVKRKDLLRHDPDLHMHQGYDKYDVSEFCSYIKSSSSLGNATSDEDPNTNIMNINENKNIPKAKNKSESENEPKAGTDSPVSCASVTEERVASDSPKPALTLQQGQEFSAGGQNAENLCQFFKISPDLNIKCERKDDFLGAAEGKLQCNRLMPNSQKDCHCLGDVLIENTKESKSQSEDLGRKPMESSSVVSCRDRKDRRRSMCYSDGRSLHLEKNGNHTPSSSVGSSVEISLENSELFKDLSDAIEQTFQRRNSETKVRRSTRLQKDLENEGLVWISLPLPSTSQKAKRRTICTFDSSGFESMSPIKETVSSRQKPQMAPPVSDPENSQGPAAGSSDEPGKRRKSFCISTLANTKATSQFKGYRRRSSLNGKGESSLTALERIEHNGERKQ
Chain of UniProt Q8N668 (Q8N668 whole entry, looked up): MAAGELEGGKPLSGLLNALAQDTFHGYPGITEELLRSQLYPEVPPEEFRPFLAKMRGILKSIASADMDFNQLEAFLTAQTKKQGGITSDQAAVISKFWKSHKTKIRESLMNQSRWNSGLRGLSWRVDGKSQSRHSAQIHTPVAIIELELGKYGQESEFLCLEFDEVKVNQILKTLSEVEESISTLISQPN
Chain of UniProt Q9HCH3 (Q9HCH3 whole entry, looked up): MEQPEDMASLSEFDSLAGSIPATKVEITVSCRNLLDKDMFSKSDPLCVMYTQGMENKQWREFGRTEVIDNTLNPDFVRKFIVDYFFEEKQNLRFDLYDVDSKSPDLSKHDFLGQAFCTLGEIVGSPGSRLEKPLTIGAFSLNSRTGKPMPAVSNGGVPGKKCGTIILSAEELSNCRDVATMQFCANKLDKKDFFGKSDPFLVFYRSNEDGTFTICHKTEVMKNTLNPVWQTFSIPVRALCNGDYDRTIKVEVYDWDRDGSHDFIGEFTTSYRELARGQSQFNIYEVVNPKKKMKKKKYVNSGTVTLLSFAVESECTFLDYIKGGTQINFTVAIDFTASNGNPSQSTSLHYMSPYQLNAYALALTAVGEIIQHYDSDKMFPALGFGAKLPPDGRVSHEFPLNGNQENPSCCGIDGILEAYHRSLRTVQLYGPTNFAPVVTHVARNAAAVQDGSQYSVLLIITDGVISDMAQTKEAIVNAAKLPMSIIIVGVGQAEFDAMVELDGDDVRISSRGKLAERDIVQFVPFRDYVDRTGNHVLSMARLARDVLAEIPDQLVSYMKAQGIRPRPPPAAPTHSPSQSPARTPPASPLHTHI
Chain of UniProt Q14061 (Q14061 whole entry, looked up): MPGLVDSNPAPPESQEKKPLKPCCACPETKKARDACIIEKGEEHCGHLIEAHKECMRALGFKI
Chain of UniProt Q9UNS2 (Q9UNS2 whole entry, looked up): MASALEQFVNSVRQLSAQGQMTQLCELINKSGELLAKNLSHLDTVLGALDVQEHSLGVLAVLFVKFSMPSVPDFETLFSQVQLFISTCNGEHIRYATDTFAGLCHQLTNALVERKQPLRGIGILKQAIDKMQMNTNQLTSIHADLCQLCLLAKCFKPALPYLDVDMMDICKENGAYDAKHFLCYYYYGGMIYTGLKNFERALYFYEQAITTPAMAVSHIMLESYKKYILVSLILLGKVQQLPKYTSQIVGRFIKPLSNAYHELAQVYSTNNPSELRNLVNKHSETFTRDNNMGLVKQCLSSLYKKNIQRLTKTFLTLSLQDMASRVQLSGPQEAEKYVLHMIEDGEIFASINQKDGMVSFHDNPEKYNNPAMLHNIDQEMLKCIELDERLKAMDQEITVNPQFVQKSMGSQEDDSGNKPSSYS
Chain of UniProt Q9Y2V0 (Q9Y2V0 whole entry, looked up): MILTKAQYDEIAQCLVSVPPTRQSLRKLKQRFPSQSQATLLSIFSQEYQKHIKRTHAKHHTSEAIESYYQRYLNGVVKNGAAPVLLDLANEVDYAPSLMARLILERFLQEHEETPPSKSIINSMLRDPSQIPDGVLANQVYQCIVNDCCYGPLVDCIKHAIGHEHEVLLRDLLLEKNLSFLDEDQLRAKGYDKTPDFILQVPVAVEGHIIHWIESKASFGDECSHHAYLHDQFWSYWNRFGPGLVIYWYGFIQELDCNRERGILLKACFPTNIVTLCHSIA
Chain of UniProt P51795 (P51795 whole entry, looked up): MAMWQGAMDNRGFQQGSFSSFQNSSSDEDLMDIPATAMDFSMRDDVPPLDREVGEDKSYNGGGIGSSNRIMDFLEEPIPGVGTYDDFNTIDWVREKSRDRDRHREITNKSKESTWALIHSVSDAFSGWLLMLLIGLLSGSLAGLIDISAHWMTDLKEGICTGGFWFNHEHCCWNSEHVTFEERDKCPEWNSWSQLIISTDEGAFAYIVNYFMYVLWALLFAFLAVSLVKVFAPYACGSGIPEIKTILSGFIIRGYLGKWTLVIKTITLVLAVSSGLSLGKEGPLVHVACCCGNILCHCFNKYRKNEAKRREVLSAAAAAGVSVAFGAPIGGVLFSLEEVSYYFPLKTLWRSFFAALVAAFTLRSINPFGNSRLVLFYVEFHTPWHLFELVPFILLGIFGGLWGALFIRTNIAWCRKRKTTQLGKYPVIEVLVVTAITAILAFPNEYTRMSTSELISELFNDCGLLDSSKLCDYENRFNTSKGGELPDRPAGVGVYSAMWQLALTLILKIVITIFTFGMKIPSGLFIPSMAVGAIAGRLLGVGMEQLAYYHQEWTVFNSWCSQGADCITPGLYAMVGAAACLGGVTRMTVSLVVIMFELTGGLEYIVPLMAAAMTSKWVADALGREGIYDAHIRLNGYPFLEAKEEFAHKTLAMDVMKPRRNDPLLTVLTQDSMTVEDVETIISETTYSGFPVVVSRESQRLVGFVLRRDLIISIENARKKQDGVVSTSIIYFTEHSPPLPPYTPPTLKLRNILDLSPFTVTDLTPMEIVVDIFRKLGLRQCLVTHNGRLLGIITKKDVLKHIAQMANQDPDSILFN
Chain of UniProt O75122 (O75122 whole entry, looked up): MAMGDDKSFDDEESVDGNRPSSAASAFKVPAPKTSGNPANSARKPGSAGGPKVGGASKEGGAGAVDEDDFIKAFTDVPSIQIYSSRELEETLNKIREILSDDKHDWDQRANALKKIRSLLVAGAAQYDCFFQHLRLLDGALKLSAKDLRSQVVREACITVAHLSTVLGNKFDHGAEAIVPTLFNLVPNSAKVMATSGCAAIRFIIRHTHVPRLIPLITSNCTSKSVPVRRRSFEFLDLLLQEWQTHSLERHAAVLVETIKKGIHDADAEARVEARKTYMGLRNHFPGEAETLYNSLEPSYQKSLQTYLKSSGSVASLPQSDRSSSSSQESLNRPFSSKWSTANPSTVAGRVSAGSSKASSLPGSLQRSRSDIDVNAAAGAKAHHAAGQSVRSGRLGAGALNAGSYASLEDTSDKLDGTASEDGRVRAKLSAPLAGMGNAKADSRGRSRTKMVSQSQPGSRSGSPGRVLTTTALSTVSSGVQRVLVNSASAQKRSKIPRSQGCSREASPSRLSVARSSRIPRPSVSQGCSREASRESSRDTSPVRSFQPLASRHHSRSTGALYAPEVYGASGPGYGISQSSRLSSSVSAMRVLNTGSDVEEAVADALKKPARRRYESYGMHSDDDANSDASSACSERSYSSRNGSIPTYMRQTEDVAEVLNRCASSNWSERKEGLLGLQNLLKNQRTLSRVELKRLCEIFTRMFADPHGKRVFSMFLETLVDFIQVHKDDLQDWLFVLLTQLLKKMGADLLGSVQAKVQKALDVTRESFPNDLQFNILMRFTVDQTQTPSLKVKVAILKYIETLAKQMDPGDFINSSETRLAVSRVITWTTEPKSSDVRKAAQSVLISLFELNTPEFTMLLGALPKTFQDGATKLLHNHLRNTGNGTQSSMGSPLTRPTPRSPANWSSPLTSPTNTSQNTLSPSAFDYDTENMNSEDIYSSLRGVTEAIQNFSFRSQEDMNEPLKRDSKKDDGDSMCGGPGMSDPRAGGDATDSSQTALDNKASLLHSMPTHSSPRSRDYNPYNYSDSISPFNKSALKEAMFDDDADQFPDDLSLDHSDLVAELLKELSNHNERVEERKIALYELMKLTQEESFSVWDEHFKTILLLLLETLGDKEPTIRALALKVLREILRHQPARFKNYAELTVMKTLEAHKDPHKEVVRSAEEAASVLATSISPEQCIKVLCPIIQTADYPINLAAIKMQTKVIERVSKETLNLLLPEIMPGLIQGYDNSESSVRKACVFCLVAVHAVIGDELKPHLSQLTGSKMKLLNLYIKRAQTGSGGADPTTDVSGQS
Chain of UniProt Q99653 (Q99653 whole entry, looked up): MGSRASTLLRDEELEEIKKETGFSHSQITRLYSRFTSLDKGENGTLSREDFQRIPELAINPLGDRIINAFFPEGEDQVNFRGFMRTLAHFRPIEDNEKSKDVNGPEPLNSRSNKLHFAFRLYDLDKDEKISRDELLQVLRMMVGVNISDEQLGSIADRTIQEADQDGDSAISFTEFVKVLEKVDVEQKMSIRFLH

Target | log2 fold change [1] | log2 fold change [2] | log2 fold change [3] | log2 fold change [4] | log2 fold change [5]
CAD (UniProt P27708) | -0.115 | 0.048 | -0.019 | -0.005 | -0.033
CPSF3 (UniProt Q9UKF6) | -0.016 | 0.024 | 0.036 | -0.026 | 0.009
CHP1 (UniProt Q99653) | 0.022 | 0.016 | -0.058 | -0.057 | -0.015
CDKN1B (UniProt P46527) | -0.009 | -0.029 | -0.036 | – | -0.004
CCDC167 (UniProt Q9P0B6) | 0.153 | -0.037 | – | -0.124 | 0.073
COX7C (UniProt P15954) | -0.023 | – | -0.073 | -0.079 | –
CDK19 (UniProt Q9BWU1) | – | 0.035 | 0.05 | 0.021 | 0.019
CD84 (UniProt Q9UIB8) | – | 0.167 | – | -0.079 | 0.086
CA1 (UniProt E5RIF9) | -0.021 | – | 0.187 | 0.143 | –
COPS3 isoform 2 (UniProt Q9UNS2) | 0.009 | – | 0.2 | 0.04 | –
COX17 (UniProt Q14061) | – | 0.12 | 0.022 | -0.073 | -0.085
C1D (UniProt Q13901) | -0.019 | – | 0.028 | 0.074 | –
CASP8 isoform 9 (UniProt Q14790) | -0.013 | – | 0.052 | 0.033 | –
C22orf39 (UniProt Q6P5X5) | 0.126 | 0.145 | – | -0.06 | -0.037
COMMD3-BMI1 (UniProt R4GMX3) | – | -0.114 | – | 0.002 | 0.154
CNN1 (UniProt P51911) | – | 0.228 | -0.063 | -0.004 | 0.156
COG2 (UniProt Q14746) | – | 0.063 | – | 0.141 | -0.004
C6orf120 (UniProt Q7Z4R8) | -0.018 | – | 0.37 (active) | -0.038 | –
CHAF1A (UniProt Q13111) | 0.045 | -0.026 | – | – | -0.045
CDK2AP2 (UniProt O75956) | 0.026 | -0.017 | – | – | 0.012

Target | log2 fold change [1] | log2 fold change [2] | log2 fold change [3] | log2 fold change [4] | log2 fold change [5]
CHST10 (UniProt O43529) | 0.004 | -0.064 | – | -0.052 | 0.044
CRTC2 (UniProt Q53ET0) | 0.006 | – | -0.075 | 0.052 | –
CCNT2 (UniProt O60583) | – | – | – | 0.061 | –
CEBPZOS (UniProt A8MTT3) | -0.044 | – | -0.105 | -0.022 | –
CRTC1 isoform 2 (UniProt Q6UUV9) | -0.036 | – | 0.018 | 0.046 | –
CFAP47 (UniProt Q6ZTR5) | 0.068 | – | 0.173 | – | –
CDCA2 (UniProt Q69YH5) | – | 0.035 | 0.05 | -0.003 | -0.077
CKS2 (UniProt P33552) | -0.084 | – | – | -0.08 | –
CRLS1 (UniProt Q9UJA2) | – | -0.005 | -0.034 | -0.01 | 0.003
C5orf30 (UniProt Q96GV9) | – | – | – | -0.417 | –
CHPT1 (UniProt Q8WUD6) | – | 0.003 | – | -0.198 | 0.11
CASP9 (UniProt P55211) | – | -0.045 | 0.102 | 0.05 | 0.12
CLCN5 isoform 2 (UniProt P51795) | – | 0.028 | -0.023 | 0.024 | -0.053
CPNE5 (UniProt Q9HCH3) | – | -0.16 | – | 0.146 | -0.035
CLASP2 (UniProt O75122) | 0.059 | 0.117 | – | – | -0.222
C19orf54 (UniProt Q5BKX5) | – | -0.014 | 0.059 | 0.004 | 0.114
CAV2 (UniProt P51636) | 0 | – | – | -0.046 | –
COMMD1 (UniProt Q8N668) | 0.099 | – | 0.007 | 0.162 | –
C15orf41 (UniProt Q9Y2V0) | – | 0.081 | 0.014 | -0.011 | 0.149
CAB39L (UniProt Q9H9S4) | 0.088 | – | 0.201 | 0.285 | –
